This is a sample that favours compounds with a hit; in the whole collection about 3.8% have one here.
ELG1 DNA repair: inhibitors of ELG1-dependent DNA repair in HEK293T cells; HEK293T ELG1-luciferase reporter, luminescence, 16 h; DNA damage induced by 5-fluorouridine; Potency, µM (highest dose often 46.1 µM), inactives show at the top dose activity change, negative = inhibition, usual class: inhibitors; 330,000 compounds, 2.3% hits; AID 504467; note: % is set by controls: 0 for no effect and ±100 for the full control effect; nearly all actives have a fitted effect of over 55% in size
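HEK293T cells expressing luciferase-tagged ELG1 (2,000/well) received 5-Fluorouridine plus compound or DMSO for 16 hr at 37 °C. Luciferase was read by ONE-Glo luminescence after 30 min at room temperature.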
Nrf2 activator: activates Nrf2 signaling; AREc32 ARE-luciferase reporter (MCF7-derived line), luminescence, 24 h; Potency, µM (top dose mostly 46.1 µM), inactives show at the highest dose activation, hits mostly activators; 410,000 compounds, 0.31% hits; note: % of control where 0% means no effect; nearly all actives have a fitted effect of over 65% in size
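Luminescent ARE reporter assay in AREc32_Fluc cells: overnight plating at 37 deg C, 24 hr compound incubation, Steady-Glo added, 30 min RT before reading.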
Nrf2 block: inhibitors of Nrf2 signaling. AID 504444. Potency, µM (highest dose often 46 µM), for inactives: top-dose activity change, negative = inhibition, actives largely listed as inhibitors. A549 ARE-Fluc reporter, luciferase luminescence, 18-24 h. 360,000 compounds, 2.1% hits; note: % is set by controls: 0 for no effect and ±100 for the full control effect; nearly all actives have a fitted effect of over 60% in size
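Nrf2 function is reported as luminescence of an ARE-controlled luciferase in A549 cells. Compounds were tested at several concentrations, and a CellTiter-Fluor read on the same wells flagged cytotoxicity.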
IDH1 R132H inh: human IDH1 R132H inhibition; IDH1-R132H enzyme, NADPH consumption, diaphorase/resazurin fluorescence; 390,000 compounds, 0.093% hits; O75874; Potency, µM (highest dose often 76.6 µM), for inactives: at the top dose activity change, negative = inhibition, actives largely listed as inhibitors; note: % is set by controls: 0 for no effect and ±100 for the full control effect; nearly all actives have a fitted effect of over 65% in size
Target sequence (O75874 whole entry R132H, stated change not applied): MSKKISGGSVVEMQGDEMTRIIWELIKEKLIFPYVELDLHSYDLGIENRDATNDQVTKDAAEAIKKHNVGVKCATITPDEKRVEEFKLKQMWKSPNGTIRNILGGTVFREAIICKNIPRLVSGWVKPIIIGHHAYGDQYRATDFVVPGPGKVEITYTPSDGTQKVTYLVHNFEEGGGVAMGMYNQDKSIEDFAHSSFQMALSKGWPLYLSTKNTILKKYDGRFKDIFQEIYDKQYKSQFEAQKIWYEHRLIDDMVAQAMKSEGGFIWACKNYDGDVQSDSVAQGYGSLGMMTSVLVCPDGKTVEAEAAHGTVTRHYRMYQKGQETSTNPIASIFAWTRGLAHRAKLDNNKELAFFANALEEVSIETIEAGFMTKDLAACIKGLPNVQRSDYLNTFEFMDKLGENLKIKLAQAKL
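IDH1-R132H (0.5 ug/mL dispensed) in pH 7.5 Tris buffer was preincubated 30 min with compound, then given a substrate mix of 0.016 mM NADPH and 2 mM alpha-KG for 80 min at room temperature; remaining NADPH was read by diaphorase/resazurin fluorescence.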
A549 tox-1: counter-screen for Nrf2 inhibitors: cytotoxicity in A549 cells; A549 ARE-Fluc cells, CellTiter-Fluor viability, 18-24 h; AID 504648; 390,000 compounds, 0.16% hits; Potency, µM (highest dose often 46 µM), inactives show top-dose activity change, negative = cytotoxicity, actives largely listed as inhibitors; note: % is set by controls: 0 for no effect and ±100 for the full control effect
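A549 ARE-Fluc cells in 5% FBS OPTI-MEM, 5000 cells/well, rested 2 h then exposed to compounds in concentration-response for 18-24 h at 37 °C. Viability by CellTiter-Fluor fluorescence (Ex 405/Em 525) after 30 min; luciferase luminescence (BugLite, 15 min, RT) read afterwards.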
FLuc enzyme inh: firefly luciferase inhibition, Nrf2 hit validation. shares compounds with Nrf2 block. purified firefly luciferase, luminescence inhibition. Potency, µM (doses to about 57.5 µM), inactives show top-dose activity change, negative = inhibition, hits mostly inhibitors. 1,400 compounds, 4% hits. AID 720522; note: % is set by controls: 0 for no effect and ±100 for the full control effect; nearly all actives have a fitted effect of over 65% in size
A549 tox-2: A549 cytotoxicity, Nrf2 inhibitor counterscreen | A549 ARE-Fluc cells, cytotoxicity counterscreen | Potency, µM (top dose mostly 46.1 µM), without a hit: at the top dose activity change, negative = cytotoxicity, hits mostly inhibitors | shares compounds with Nrf2 block | 1,400 compounds, 2% hits | AID 720523;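 note: cells exposed to compounds for 18 to 24 hours; % is set by controls: 0 for no effect and ±100 for the full control effect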
Nrf2 ARE inh: reduces Nrf2 ARE reporter signal in A549 cells. shares compounds with Nrf2 block. A549 ARE-firefly luciferase reporter, luminescence. Potency, µM (series often up to 46.1 µM), without a hit: at the highest dose activity change, negative = inhibition, actives largely listed as inhibitors. 1,400 compounds, 74% hits. AID 720524; note: % is set by controls: 0 for no effect and ±100 for the full control effect; nearly all actives have a fitted effect of over 65% in size
* marks the source's active call; other numbers are inactive results; ? = inconclusive; nt = no result given; [ ] = another dose, or the depositor's remark. Calls come from the whole dose curve; as a rule, active = well fitted curve in the direction sought with a large enough effect; inconclusive = small, poorly fitted or top-dose-only effect, or another doubt; inactive = no such curve, though single readings can be large; an effect the other way counts as inactive or inconclusive. Potency is the fitted concentration of half-maximal effect.

SMILES | ELG1 DNA repair | Nrf2 activator | Nrf2 block | IDH1 R132H inh | A549 tox-1 | FLuc enzyme inh | A549 tox-2 | Nrf2 ARE inh
CS(=O)(=O)c1ccc(C(=O)OCC(=O)N2CCc3ccccc32)cc1[N+](=O)[O-] | nt | nt | -2% | nt | -5% | nt | nt | nt
O=C(CNc1cc(S(=O)(=O)N2CCCC2)ccc1OCC(F)(F)F)Nc1ccc(SC(F)F)cc1 | ? | 5% | 5.2µM* | 2% | ? | -3% | -19% | ?
C/C(=N/NC(=O)c1ccc(C(C)(C)C)cc1)c1ccccn1 | nt | 13% | 5.8µM* | 0% | ? | 11µM* | ? | ?
COc1ccc(N(C(=O)Cn2nnc(-c3ccc(F)cc3)n2)C(C)C(=O)NC2CCCC2)cc1 (stereo not drawn) | ? | 3% | ? | 0% | -17% | nt | nt | nt
CN1CCN(C(=O)C2=C[C@@H](c3ccc4c(c3)OCO4)C[C@@H](OCc3ccc(CO)cc3)O2)CC1 | 11% | -1% | 20% | 6% | -2% | nt | nt | nt
COc1ccc(Cn2c(CCC(=O)NCc3cccc(Cl)c3)nc3cccnc32)cc1 | nt | 4% | 8% | 14% | 1% | nt | nt | nt
COc1cccc(NC(=O)N(Cc2cn(C)c3ccccc23)C2CCCCC2)c1 | nt | 4% | 3.3µM* | 4% | ? | -11% | ? | ?
COc1ccccc1CNS(=O)(=O)c1ccc(Cl)s1 | 7% | 0% | 0% | 20% | 1% | nt | nt | nt
CC(=O)N1c2ccc(S(=O)(=O)N3CCC(C(=O)N4CCN(c5ccc(Cl)cc5)CC4)CC3)cc2CC1C (stereo not drawn) | -24% | 0% | 5.2µM* | -9% | -10% | 1% | -10% | nt
COc1ccccc1NS(=O)(=O)c1ccc(NC(C)=O)cc1 | 2% | 0% | nt | 10% | -3% | nt | nt | nt
O=C(c1cc(COc2ccc3ncccc3c2)on1)N1CCC(O)CC1 | ? | 2% | 8.2µM* | -5% | -5% | -26% | -1% | -8%
Cc1cc[n+](C(C)C(=O)c2ccc(-c3ccccc3)cc2)cc1 (stereo not drawn) | 2.1µM* | 5% | 8.2µM* | 0% | -24% | 3% | -16% | 9.2µM*
COc1c2ccccc2c(OC)c2ccccc12 | -8% | -1% | 17% | 7% | 11% | nt | nt | nt
COC(C(=O)C(O)C(C)O)C1Cc2cc3cc(OC4CC(OC5CC(O)C(O)C(C)O5)C(O)C(C)O4)c(C)c(O)c3c(O)c2C(=O)C1OC1CC(OC2CC(OC3CC(O)C(OC)C(C)O3)C(O)C(C)O2)C(O)C(C)O1 (stereo not drawn) | nt | -2% | 0.12µM* | 4% | ? | -4% | -21% | 0.37µM*
C[C@@H]1C[C@H]2[C@@H]3CCC4=CC(=O)C=C[C@]4(C)[C@@]3(F)C(O)C[C@]2(C)[C@@]1(O)C(=O)CO (stereo partly drawn) | nt | nt | 0.0052µM* | nt | -1% | 0% | -3% | 0.0065µM*
CC(C)n1c(CN(C)Cc2ccccc2)nc2c1c(=O)n(C)c(=O)n2C | 4.1µM* | 0% | 0.46µM* | -5% | -17% | 2% | -3% | 4.1µM*
Cc1nn(Cc2c(Cl)cccc2Cl)c(C)c1NC(=O)c1sc2ccccc2c1Cl | 0% | 0% | ? | 0% | -22% | nt | nt | nt
COc1cccc(-c2cc(C(=O)Nc3cc(C)n(Cc4ccc(Cl)cc4)n3)no2)c1 | ? | 0% | ? | -1% | ? | -4% | -9% | 7.3µM*
Cc1ccc(S(=O)(=O)C(CNC(=O)C(=O)NCCc2ccc(F)cc2)c2cccs2)cc1 (stereo not drawn) | nt | 2% | nt | 0% | -10% | nt | nt | nt
O=C(NC(=S)NNC(=O)c1cnccn1)c1ccc(Cl)cc1 | -10% | 0% | 5.8µM* | -1% | -26% | -11% | -14% | 5.8µM*
Cc1ccc(NC(=O)CN2C(=O)c3cccnc3Sc3ccccc32)cc1C | nt | 9% | ? | -11% | 9% | ? | 1% | 62%
CCC(O)C1CCN(C(=O)c2cc(COc3ccc4ncccc4c3)on2)CC1 (stereo not drawn) | -4% | 3% | 1.8µM* | 4% | ? | -19% | -11% | 1.5µM*
Cc1nn(C)c(C)c1CN(C)S(=O)(=O)c1ccc2ccccc2c1 | ? | 0% | 2.5µM* | -3% | -30% | 1% | -1% | 1.2µM*
O=C(Nc1ccccc1F)c1nc(S(=O)(=O)Cc2ccccc2F)ncc1Cl | nt | 22% | ? | 0% | ? | nt | nt | nt
CCN1/C(=C/c2ccc3cc(C)ccc3[n+]2CC)Sc2ccccc21 | ? | -3% | 0.73µM* | 4% | ? | -2% | 5.8µM* | nt
SMILES | ELG1 DNA repair | Nrf2 activator | Nrf2 block | IDH1 R132H inh | A549 tox-1 | FLuc enzyme inh | A549 tox-2 | Nrf2 ARE inh
CC(=O)Nc1cccc(-c2csc(Nc3ccc(Cl)cn3)n2)c1 | ? | 3% | -11% | 9% | -11% | nt | nt | nt
O=C(CCCCCn1c(=O)c2sccc2n(CC(=O)Nc2ccccc2F)c1=O)NCc1ccc2c(c1)OCO2 | nt | 4% | -25% | -7% | 0% | nt | nt | nt
Cc1nc(S(=O)(=O)N2CCOCC2)c(C#N)c(C)c1Cl | 3% | ? | -25% | -1% | -18% | nt | nt | nt
Cc1cccc(C(=O)Nc2nc(-c3nnn(-c4cc(C)ccc4C)c3C)ns2)c1 | nt | 0% | 9.2µM* | -2% | -14% | -15% | -14% | 7.3µM*
CCc1cn(C2CC(O)C(CO)O2)c(=O)[nH]c1=O (stereo not drawn) | ? | 0% | 1% | -12% | 7% | nt | nt | nt
Cc1cc(C)c(CN2CCN(C(=O)Cn3cnc4c(OCc5ccccc5)ncnc43)CC2)c(C)c1 | ? | 1% | 3.7µM* | 3% | -14% | 2% | -11% | 6.5µM*
Cc1cc(OCc2nc(N)nc(N)c2-c2ccc(Cl)c(Cl)c2)ccc1[N+](=O)[O-] | nt | 11% | 8.2µM* | 1% | 17% | -10% | -4% | 15µM*
CCCCN(CC)S(=O)(=O)c1ccc(C(=O)Nc2nnc(-c3cccs3)o2)cc1 | ? | 0% | 2.3µM* | 0% | -18% | 3% | ? | 7.3µM*

From PubChem
